# A selection: hits, their analogues and other compounds. The true share with any hit is near 2.1%.
# BaF3 parental: reduces parental Ba/F3 cell viability, JAK2V617F counter-screen; 220,000 tested, 1.1% active; CellTiter-Glo ATP luminescence; inhibition, % at 5.6 µM;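 active means inhibition above a per-campaign cutoff, the mean inhibition of all tested compounds plus 3 SD, cut at about 27% in these data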
# KLF5 inhibitor: suppresses KLF5 promoter-driven expression; DLD-1 KLF5 promoter-luciferase reporter, luminescence; inhibition, % at 5 µM; 290,000 tested, 0.23% active; AID 1700;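 active means inhibition above a per-plate limit of that plate's mean compound inhibition plus 3 SD, cut at about 60% in these data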;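 further: higher means less KLF5 promoter-driven luciferase light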
# Ba/F3 V617F tox: lowers viability of Ba/F3 cells expressing EpoR and JAK2V617F; ATP luminescence; inhibition, % at 5.6 µM; 220,000 tested, 1.1% active;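 active means inhibition above the campaign mean plus 3 SD over all tested compounds, cut at about 24% in these data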;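 further: cytokine-independent growth of Ba/F3 cells driven by EpoR plus mutant JAK2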
# IEC-6 tox: counter-screen for KLF5 inhibitors: cytotoxicity in IEC-6 cells. IEC-6 cytotoxicity, luminescence viability. inhibition, % at 5 µM. 290,000 tested, 0.78% active. AID 1825; in the data active means inhibition above about 22%
# APP transl inh: APP translation inhibition; SH-SY5Y APP 5'UTR-luciferase reporter, luminescence; inhibition, % at 2 µM; 190,000 tested, 0.82% active;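 active means inhibition above a set limit, derived from the sample mean plus 3 SD, cut at about 45% in these data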
# aSyn UTR inh: 5' untranslated region of α-synuclein, MLPCN primary screen; alpha-synuclein 5'UTR reporter, inhibitor activity; inhibition, % (tested at 7.5 µM); 300,000 tested, 0.82% active; AID 1813; in the data active means inhibition above about 60%;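 further: H4 neuroglioblastoma cells stably carrying SNCA 5'UTR luciferase fusion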
# Numbers stand for hits; – = inactive; ? = inconclusive; · = not tested or not shown.
SMILES,BaF3 parental,KLF5 inhibitor,Ba/F3 V617F tox,IEC-6 tox,APP transl inh,aSyn UTR inh
Cc1ccc(-c2nc(NC(=O)c3nn(C)cc3[N+](=O)[O-])sc2C)cc1,80.9,–,77.2,–,95.4,99.4
Fc1ccc(-c2csc(-c3cccnc3)n2)cc1F,·,–,·,–,·,–
CCOC(=O)C1CCN(C(=O)c2ccco2)CC1,–,–,–,–,–,·
CCc1ccccc1NC(=S)/N=C(\N)Nc1nc(C)c2cc(C)ccc2n1,55,–,54,–,–,–
Cn1cc(CN2CCN(c3ccc(Cl)cn3)CC2)c(-c2ccccc2F)n1,–,–,–,–,–,–
CN(C)c1cc[n+](CC(=O)c2ccc(OC(F)F)cc2)cc1,47.1,–,39.7,–,·,–
O=C(Nc1ccccn1)c1ccc(-c2ccccc2)cc1,·,–,·,–,·,63
Cc1ccc(N=Nc2ccc(O)c3ncccc23)cc1C,–,–,–,–,–,74
CCC(=O)Nc1nc2ccccc2n1Cc1ccccc1,–,–,–,–,–,–
CCC(=NCCc1c(C)[nH]c2ccccc12)C1=C(O)CC(c2ccccc2)CC1=O (configuration not stated),–,–,–,–,–,–
COc1ccc(CC(=O)Nc2ccc(/C(C)=N\NC(=O)c3ccc(Br)o3)cc2)cc1,·,–,·,–,·,–
CC(Sc1nnc2ccccn12)C(=O)Nc1ncc(Cl)cc1Cl (configuration not stated),–,–,–,–,–,–
O=C(NC1CCN(Cc2ccc(Cl)cc2Cl)CC1)c1ccccc1,·,–,·,–,·,–
FC(F)Sc1ccc(NC2=NCCCCC2)cc1,·,–,·,–,·,–
NC(=O)c1ccc(N=Nc2c(-c3ccccc3)[nH]n(-c3ccccc3)c2=O)cc1,–,–,–,–,68.7,–
COC(=O)c1ccc(C2C(C#N)=C(N)Oc3cc(N)ccc32)cc1 (configuration not stated),·,–,·,–,·,–
Cc1ccc(CSc2nc3ccncc3[nH]2)cc1,–,–,–,–,–,73
CCOc1cc(/C=N/NC(=O)CNc2cccc(C)c2)ccc1OC(=O)c1ccccc1,–,–,–,–,–,–
COc1ccc(OC(=O)C(C)N2C(=O)c3ccccc3C2=O)cc1 (configuration not stated),·,–,·,–,·,–
CCN1/C(=C/C=C/c2oc3ccc4ccccc4c3[n+]2CC)Oc2ccc3ccccc3c21,68.3,–,100.9,–,54.0,92.5
N=c1c2c(n(Cc3ccc(Br)cc3)c3c1CCC3)CCCC2,75.1,–,100.2,–,–,?
Cn1cc([N+](=O)[O-])c(C(=O)Nc2ccc(-c3nc4ccccc4[nH]3)cc2)n1,–,–,–,24.8,–,–
c1ccc(C2=Nc3cccnc3C(c3ccccc3)=NN2)cc1,–,–,–,–,–,–
O=C(c1ccco1)N1N=C(c2ccc(Br)cc2)CC1(O)C(F)(F)F (configuration not stated),73.9,–,–,–,–,–
Cc1ccc(/C=N/NC(=O)c2nnn(-c3nonc3N)c2-c2cccs2)cc1,·,–,·,–,·,69
SMILES,BaF3 parental,KLF5 inhibitor,Ba/F3 V617F tox,IEC-6 tox,APP transl inh,aSyn UTR inh
C=CCN1C(=O)/C(=C\C=C2\N(C)c3ccccc3C2(C)C)SC1=S,–,–,–,–,–,–
Cc1cccc(-n2c(=S)[nH]c3sc4c(c3c2=O)CCc2ccccc2-4)c1,–,–,–,–,–,–
CCCCN(C(=O)c1cc2c(s1)CCC2)c1c(N)n(CCCC)c(=O)[nH]c1=O,·,·,·,·,·,–
Cc1ccc2nc(-c3ccc(NC(=O)CCS(=O)(=O)c4ccccc4)cc3)sc2c1,–,–,–,–,–,62
COc1ccc(/C=N/Nc2cc(C)nc3ccc(OC)cc23)c(OC)c1,·,–,·,–,·,117
CC(=O)[C@]1(O)Cc2c(O)c3c(c(O)c2[C@@H](O[C@H]2C[C@H](N)[C@H](O)[C@H](C)O2)C1)C(=O)c1ccccc1C3=O,·,·,·,·,·,110
C[N+](C)(C)CCN(Cc1ccc(Cl)cc1)c1ccccn1,29,–,33,–,–,–
C=CCn1c(=O)/c(=C2/SC(C)=C(C)N2CC)s/c1=C1/C(=O)N(C)C(=S)N1c1ccccc1,–,–,–,–,–,·
C/C(=N\S(=O)(=O)c1ccc(C)cc1)N1CCN(S(=O)(=O)c2ccccc2)C1,–,–,–,–,–,–
CCC(=O)Nc1cc2nn(-c3ccc(C)cc3)nc2cc1C,–,–,–,–,–,80
Nc1ccc(N2CCCCCC2)cc1,58.9,–,43.1,–,–,·
COc1cccc2c1C(=O)c1c(O)c3c(c(O)c1C2=O)C[C@@](O)(C(=O)CO)C[C@@H]3O[C@H]1C[C@H](N)[C@@H](O)[C@H](C)O1,·,·,·,·,·,109
COC(=O)C1C(=O)c2c([nH]c(C(=O)OC3CCCC3)c2C)CC1C (configuration not stated),–,–,–,–,–,–
COc1ccc(-c2ncncc2-c2csc(C)n2)c(O)c1,32,–,–,–,–,–
N/C(=N\c1nc2ccccc2o1)NC(=O)c1ccccc1Br,–,–,–,–,·,–
CC(C)C(=O)N1CCN(c2ccc(NC(=O)c3ccc([N+](=O)[O-])o3)cc2Cl)CC1,–,–,–,–,96,·
CCc1ccc(NC(=O)c2cnc(SC)nc2C)cc1,·,–,·,–,·,–
COc1ccccc1/C=N/Nc1cc(C)nc2ccc(C)cc12,·,–,·,–,·,–
O=C(CSc1ccccc1)Nc1ccc2c(c1)OCCO2,·,–,·,–,·,–
Cc1ccc(C(=O)c2c3ccc([N+](=O)[O-])cc3[n+]([O-])n2CCCN)cc1,·,·,·,·,·,63.3
O=C(CCC(=O)Nc1ccccc1Cl)NNC(=O)Nc1cccc([N+](=O)[O-])c1,·,–,·,–,·,–
O=C(/C=C1\NC2(CCCC2)Cc2ccccc21)C(=O)N/N=C/c1ccccc1O,–,–,–,–,67,74
Cc1nn(C)c(C(=O)NCc2ccc(Cl)cc2)c1Cl,34.3,–,–,–,–,–
O=C(Oc1c(CN2CCOCC2)cc(Cl)c2cccnc12)c1cccs1,–,–,–,–,–,108
Nc1cc(OC(=O)c2ccc(F)cc2)nn1S(=O)(=O)c1ccccc1,·,–,·,–,·,–
SMILES,BaF3 parental,KLF5 inhibitor,Ba/F3 V617F tox,IEC-6 tox,APP transl inh,aSyn UTR inh
CNC(=O)c1ccc(C)c(NC(=O)C2=C(C)OCCS2)c1,·,–,·,–,·,–
C/C(=N\NC(=O)c1ccncc1)c1cccs1,–,–,–,–,–,–
CCN(CC)c1ccc(/C=N/NC(=O)CCC(=O)NCc2ccccc2)c(O)c1,–,–,–,–,52,–
COC(=O)CN1C(=O)N/C(=C/c2cc(OC)c(OC)cc2C)C1=O,90,–,–,–,–,–
COc1ccc(C)cc1NC(=O)c1ccc2c(O)c(S(=O)(=O)c3ccccc3)c(=O)[nH]c2c1,·,–,·,–,·,–
Oc1ccc(C=Nc2ccc3ncccc3c2)c(O)c1,–,–,–,–,–,–
